High-throughput results (PubChem)
Exocytosis inh: lytic granule exocytosis inhibition. TALL-104 LAMP-1 surface exposure, flow cytometry; cells stimulated with thapsigargin and PMA. AID 651702. 0.66% of 360,000 active. inhibition, % at 10 µM;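 active means inhibition above about 55%, limit read from the data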
SKKanGAS inh: SKKanGAS growth inhibition | AID 1662 | inhibition, % at 7.5 µM | 1.3% of 300,000 active | S. pyogenes SKKanGAS, kanamycin growth, BacTiter-Glo, 6 h;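 active means mean replicate score, as percent of positive control median, at least 50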;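 further: strain carries kanamycin resistance gene driven by streptokinase promoter and grows in 40 µg/ml kanamycin; loss of luminescence reflects streptokinase promoter inhibition or plain growth inhibition; 0% = median of DMSO wells and 100% = positive control at its reference dose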
PP1 inh: PP1-alpha (human) inhibition in PP5 counter-screen | P62136 | purified PP1alpha, OMFP fluorescence | inhibition, % at 6.7 µM | 0.9% of 320,000 active | AID 2235;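 active means inhibition above the mean inhibition of all tested compounds plus 3 SD, computed separately for each screening campaign, cut at about 15% in these data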
IDE cell inh: cellular human IDE inhibition | P14735 | AID 434962 | inhibition, % at 5.59 µM | 0.41% of 320,000 active | HEK cells, FAbetaB cleavage, fluorescence polarization;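 active means percent inhibition above the average of all tested compounds plus 3 SD, set per screening campaign, cut at about 16% in these data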;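 further: IDE supplied by intact live HEK cells; FP after avidin binding of uncleaved biotin substrate so inhibition keeps polarization high; 0% = DMSO wells and 100% = 60 µM reference IDE inhibitor Ii1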
PP5 primary: PP5 (human) phosphatase inhibition; P53041; purified PP5c, OMFP substrate fluorescence; inhibition, % at 6.7 µM; 0.18% of 320,000 active; AID 1987;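 active means inhibition above the campaign's mean inhibition across all tested compounds plus 3 SD, cut at about 9.5% in these data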;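 further: 0% = DMSO only and 100% = 100 µM cantharidin control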
IDE act: IDE (human) activation, cell-based; HEK cells, FAbeta-B cleavage, fluorescence polarization; 0% vehicle, 100% cell-free pure enzyme wells; activation, % at 5.96 µM; 0.073% of 340,000 active;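 active means activation above the mean of all tested compounds plus 3 SD, set per screening campaign, cut at about 17% in these data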
An asterisk follows results filed as active; x = no result shown. The list is not random: actives were taken first. Their share in the collection is about 2.8%.

SMILES	Exocytosis inh	SKKanGAS inh	PP1 inh	IDE cell inh	PP5 primary	IDE act
CCCN(CCC)c1nc(-c2ccccn2)nc2ccccc12	43	97*	x	x	x	3
O=C(O)c1ccc(N2C(=O)/C(=C/c3ccc(-c4ccc([N+](=O)[O-])cc4)o3)C=C2c2ccccc2)cc1	56*	104*	-1	-4	1	-1
Nc1nc(CCl)nc(Nc2ccc3ccccc3c2)n1	40	-6	x	x	x	10
COc1ccccc1N1CCN(C2CCCN(C(=O)CCc3c(C)noc3C)C2)CC1 (centres undefined)	2	-6	0	-1	-5	6
COc1ccc(-c2nc3ncccn3c2Nc2ccccc2)cc1	-9	6	-2	-2	0	5
OC(c1ccccc1)(c1nc(-c2cc(F)cc(F)c2)cs1)C(F)(F)F (centres undefined)	-5	x	x	x	x	x
CC(=O)N1CCN(S(=O)(=O)c2cccc(C(=O)N(Cc3ccccc3)c3cccc(C)c3)c2)CC1	2	-17	9	11	-3	-1
COc1ccc(C(=O)N2N=C(c3cccs3)CC2c2ccccc2O)cc1 (centres undefined)	40	-3	-2	-3	5	5
O=C(Nc1ccc([N+](=O)[O-])cc1)Nc1nc(-c2ccc(Cl)s2)cs1	25	79*	13	2	1	5
O=[N+]([O-])c1ccc2nc(C(O)C(O)c3nc4ccc([N+](=O)[O-])cc4[nH]3)[nH]c2c1 (centres undefined)	8	1	1	10	1	1
O=C(CSc1nnnn1-c1ccccc1)Nc1ncc(Cc2ccccc2Cl)s1	1	-18	1	-6	0	2
O=C(C[C@H]1C/C=C\CC[C@@H](Cc2ccc(F)cc2)C(=O)OCCNC1=O)NCCO	24	x	x	9	x	0
CCOC(=O)C1(CCOc2ccccc2)CCN(Cc2cnc(SC)nc2)CC1	1	-8	1	-2	1	2
COC(=O)CN1C(=O)N/C(=C/c2ccc(C)o2)C1=O	6	8	-2	7	-1	-1
CC(C)C[C@H](NC(=O)c1[nH]cnc1C(=O)Nc1ccc(Cl)cc1)C(=O)OC(C)(C)C	-1	60*	3	1	5	3
Cc1cccc(C)c1NC(=O)C(C)N1CCCCC1 (centres undefined)	4	3	-8	2	1	4
CCN(c1ccccc1)S(=O)(=O)c1ccc(N2CCN(c3ccc(OC)cc3)CC2)nc1	2	x	x	0	x	26*
CC1(C(=O)NC(=S)NNC(=O)c2ccncc2)CCCCC1	-3	54*	-6	4	0	-3
COc1ccc(-c2nc(/C=C3\C(C)=Nc4ccccc43)c(O)o2)cc1	47	58*	-5	3	3	-7
O=c1cc(/N=C/c2coc3c(ccc4ccccc43)c2=O)[nH]c(=S)[nH]1	6	87*	5	8	2	-7
Cc1nn(-c2ccccc2)c(Cl)c1/C=C1\SC(=S)N(CCCCCC(=O)O)C1=O	-3	80*	16*	9	1	2
C=CCn1c2ccccc2c(=O)c2cc(C#Cc3ccsc3)ccc21	x	-6	17*	-6	2	x
C=CCc1cc(/C=C2/NC(=O)N(CC)C2=O)cc(OCC)c1OCc1ccc(C(=O)O)cc1	-5	61*	0	-4	1	3
CC(=O)c1ccc(NC(=O)CN2C(=O)/C(=C/C(C)=C/c3ccccc3)SC2=S)cc1	-2	x	x	x	x	2
OC1CCCCC1	-1	x	-8	3	2	0
SMILES	Exocytosis inh	SKKanGAS inh	PP1 inh	IDE cell inh	PP5 primary	IDE act
O=C(Cc1ccccc1F)NNC(=O)c1ccncc1	-1	2	3	-1	0	5
O=C(O)CCc1cc(I)c(Oc2ccc(O)c(I)c2)c(I)c1	x	97*	x	x	x	x
CCOc1ccc2nc(N3C(=O)/C(=C/c4ccc(Cl)cc4)NC3=S)sc2c1	-3	96*	x	x	x	7
COc1cc(/C=C2\SC(=S)N(CCC(=O)Nc3ccccc3)C2=O)cc(OC)c1OC	-5	15	1	-2	-1	2
COc1cc(/C=N/NC(=O)c2cccc(NC(=O)c3ccccc3C)c2)ccc1O	-2	1	2	0	3	3
O=C(/C=C/c1ccc([N+](=O)[O-])cc1)NCCc1ccccc1	0	-23	-1	6	3	2
COc1ccc(/C=C/C(=O)NC(=S)Nc2ccc(C(=O)O)cc2)cc1	3	2	14	10	2	-8
Cc1cnc(NC(=O)c2sc3ccccc3c2Cl)s1	2	27	-1	3	3	-3
CCOC(=O)c1c(CN2CCNCC2)nc2ccc(Cl)cc2c1-c1ccccc1	39	x	x	x	x	0
Cc1nn(-c2ccccc2)c(C)c1/C=N/NC(=O)CSc1nnc(SCc2cccc3ccccc23)s1	1	15	16*	4	2	3
CCCSc1nsc(NC(=O)CC)n1	1	6	1	1	2	6
C/C=C(/C)C(=O)OC1c2c(ccc3ccc(=O)oc23)OC(C)(C)C1OC(C)=O (centres undefined)	0	3	2	-4	2	3
COC(=O)c1ccc(CSc2n[nH]c(=S)s2)o1	0	63*	-1	5	1	4
CCn1cnc2c1c(=O)n(CC(=O)OC(C)C(N)=O)c(=O)n2Cc1ccccc1 (centres undefined)	-13	1	0	-3	0	6
Cc1ccc(C(=O)CC(=O)COc2ccc(Cl)cc2C)cc1	-1	101*	2	4	1	7
Cc1cccc(C(=O)NNC2=C(C(=O)C(F)(F)F)CCC2)c1O	17	104*	1	-1	1	0
Cn1nc(C(F)(F)F)c(/C=N/OC(=O)c2ccccc2)c1Cl	57*	-6	-3	3	0	3
O=C(NCc1ccccc1)C(c1cccnc1)N(C(=O)c1csnn1)c1ccccc1 (centres undefined)	-7	1	-2	2	3	2
CCOc1ccccc1C(C(=O)NC1CCCCC1)N(C(=O)c1csnn1)C1CC1 (centres undefined)	-9	5	1	-2	1	0
CC(C)(C)OC(=O)[C@H](Cc1ccccc1)NC(=O)c1[nH]cnc1C(=O)Nc1cccc(Cl)c1	6	72*	5	7	7	3
O=C(CSc1nc2nc(-c3cccs3)cc(C(F)(F)F)c2c(=O)[nH]1)Nc1c(F)c(F)c(F)c(F)c1F	19	42	5	1	3	6
NC1CCN(c2nc3c(cc2F)c(=O)c(C(=O)O)cn3-c2ccc(F)cc2F)C1 (centres undefined)	-1	103*	3	-2	-3	1
CCCOc1ccc(C(=O)NC(=S)N2CCN(c3cc4c(cc3F)c(=O)c(C(=O)O)cn4CC)CC2)cc1	-7	91*	5	4	0	3
Cc1ccc(NS(=O)(=O)c2cccc(C(=O)Nc3cccnc3)c2)c(C)c1	9	x	x	1	x	0
